Laboratory results: PubChem BioAssay AID1259313 (Sanford-Burnham Center for Chemical Genomics, 2017)
About 8,500 (2.5%) of roughly 340,000 compounds were called active.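 How the source made its calls: active means melting temperature shift of at least 10% of the positive control shift, at one fixed dose; inactive means the rest.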 Many of the other results were omitted from the sample, so actives are more common in it than they were.

Tested on: Glutamate receptor ionotropic, NMDA 3A (GRIN3A) ligand-binding domain
Assay: binders of NR3A ligand-binding domain, primary screen, biophysical, differential scanning fluorimetry, uHTS (AID 1259313)
Conditions: NR3A LBD differential scanning fluorimetry, at 25 µM, active compounds read high, 0% = protein alone, 100% = glycine-bound protein

SMILES | Tm shift relative to glycine control
COc1ccc(NC(=S)N2CCC(NC(=O)c3cccc(F)c3)CC2)cc1 | 1.82% (inactive)
Cc1cccc(Cn2c(N3CCN(c4ccccc4)CC3)nc3c2c(=O)n(C)c(=O)n3C)c1 | -1.11% (inactive)
COc1cccc(NC(=O)c2cc(S(=O)(=O)N3CCc4ccccc43)cn2C)c1 | 1.72% (inactive)
O=C(NN=Cc1ccc([N+](=O)[O-])cc1)C1CC1 | -0.92% (inactive)
O=C(NC(Nc1nc2ccc([N+](=O)[O-])cc2s1)(C(F)(F)F)C(F)(F)F)c1ccccc1 | 6.26% (inactive)
Cc1ccc(-n2cc3ccc([N+](=O)[O-])cc3n2)cc1 | 13.3% (active)
Cc1ccc(N=C2NC(=O)/C(=C/C=C/c3ccco3)S2)cc1C | 9.42% (inactive)
CCCC(=O)NC(=S)Nc1ccc(CN2CCOCC2)cc1 | 1.2% (inactive)
O=C(NCCC1CCCCN1S(=O)(=O)c1cccs1)C(=O)Nc1ccc(F)cc1F (stereo not drawn) | 1.11% (inactive)
COc1ccc(S(=O)(=O)Nc2ccc3cn[nH]c3c2)cc1[N+](=O)[O-] | -8.84% (inactive)
N#Cc1ccccc1NC(=O)c1ccc2c(c1)OCO2 | -0.66% (inactive)
CCCOc1ccc(/C=N/NC(=O)C2CC2)c(OCCC)c1 | 0.85% (inactive)
CC(=O)c1ccc(OCCCC(=O)Nc2ccc(C)c(S(=O)(=O)N3CCOCC3)c2)cc1 | 1.04% (inactive)
O=C1CSC(c2ccc(Cl)cc2)N1 (stereo not drawn) | 0.65% (inactive)
COC(=O)c1ccc(COc2cc([N+](=O)[O-])cc3cccnc23)cc1 | -1.16% (inactive)
O=C(CCl)Nc1ccc(Sc2ccc(NC(=O)CCl)cc2)cc1 | -12.3% (inactive)
COc1cc(S(=O)(=O)N2CCN(C(=O)C3CC3)CC2)ccc1NC(C)=O | 1.2% (inactive)
CC(C)(C)NC(=O)c1cc(NC(=O)c2ccco2)cc(NC(=O)c2ccco2)c1 | 1.37% (inactive)
Cc1c(Br)ccc(NC(=O)COc2ccccc2C(N)=O)c1C | -0.92% (inactive)
N/C(=N\S(=O)(=O)c1cc(C(F)(F)F)cc(C(F)(F)F)c1)c1cccs1 | -1.45% (inactive)
Cc1ccc(C(=O)COC(=O)CCN2C(=O)C3C4CC(C(Br)C4Br)C3C2=O)cc1 (stereo not drawn) | 18% (active)
CCCOc1ccc(C(=O)NCCc2ccccc2)cc1 | 25.8% (active)
O=C(Nc1cccc(S(=O)(=O)N2CCCC2)c1)c1cncc(Br)c1 | -1.22% (inactive)
CCC12CN3CC(CC)(CN(C1)C31C(=O)N(C)c3ccc(C)cc31)C2=O (stereo not drawn) | 0% (inactive)

SMILES | Tm shift relative to glycine control
CCCCOC(=O)Nc1sc2nc(C)cc(C)c2c1-n1cccc1 | 11% (active)
O=C(c1ccc(-n2cnnn2)cc1)N1CCN(C(c2ccccc2)c2ccccc2)CC1 | -0.38% (inactive)
CCCC(C)n1[nH]c(=O)c2c(C)cc(C)nc21 (stereo not drawn) | -2.91% (inactive)
Cc1ccccc1N(C(=O)Cc1cccs1)C(C(=O)NC1CCCCC1)c1cn(C)nc1C (stereo not drawn) | -0.71% (inactive)
Cc1nc2cc(NC(=O)Nc3cccc(F)c3)ccc2n1C | -0.72% (inactive)
CCOc1cnc(-c2c(-c3ccccc3Cl)noc2C)o1 | -1.94% (inactive)
COc1cc2c(-c3ccc4c(c3)OCO4)c(-c3ccsc3)oc(=O)c2cc1OC | 12.9% (active)
FC(F)(F)c1nnc2ccc(N3CCN(c4ccccc4)CC3)nn12 | -3.49% (inactive)
COc1ccc(-n2nc(C(=O)NCC(=O)N3CCCCCC3)c3ccccc3c2=O)cc1Cl | -2.28% (inactive)
O=C(Nc1ccc(OC(F)(F)F)cc1)c1ccc2c(c1)no[n+]2[O-] | -3.76% (inactive)
COCc1c(C(=O)N/N=C/C2CC=CCC2)nnn1-c1nonc1N (stereo not drawn) | -1.57% (inactive)
CCOC(=O)c1nnn(CC(=O)Nc2cccc(F)c2)c1C(=O)OCC | -0.09% (inactive)
O=C(NCCSc1ccccc1)c1ccco1 | 0.71% (inactive)
CCOC(=O)c1ccccc1NC(=O)CSc1nc2c(sc(=S)n2CC)c(=O)[nH]1 | 2.58% (inactive)
Cc1ccc(C(=O)Nc2ccc(NC(=O)c3cccs3)cc2)c(C)c1 | 28.3% (active)
Brc1ccc(-c2csc(N/N=C/c3cccnc3)n2)cc1 | 3.34% (inactive)
CCOc1ccc(C(CCc2ccccc2)NC(=O)c2ccc(OC)c(OC)c2)cc1OCC (stereo not drawn) | -0.18% (inactive)
C[C@@H](Nc1nc(-c2ccccc2)nc2c1oc1ccccc12)C(=O)O | 5.42% (inactive)
CC1CCCC(NC(=O)CSc2nccn2C)C1C (stereo not drawn) | 3.2% (inactive)
COc1ccccc1C1C(C#N)=C(N)Oc2c1c(-c1ccccc1)nn2-c1ccccc1 (stereo not drawn) | 22.2% (active)
Cc1cc(Cl)c(S(=O)(=O)N(C)C)cc1OCC(N)=O | 10.2% (active)
Cc1ccc(Nc2ccccc2N)cc1 | 0.92% (inactive)
CCCCCN(C(=O)CCC(=O)OCC(=O)NC1CCC(C)CC1)c1c(N)n(CCCC)c(=O)[nH]c1=O (stereo not drawn) | -0.6% (inactive)
O=C(N/N=C/c1c[nH]c2ccccc12)c1ccccc1O | 37% (active)

SMILES | Tm shift relative to glycine control
O=C1COc2ccc(C(=O)COC(=O)c3ccccc3Cl)cc2N1 | 0% (inactive)
COc1ccc(CCNC(=O)c2ccc(NC(=O)CC3SC(N4CCCCC4)=NC3=O)cc2)cc1OC (stereo not drawn) | 0.17% (inactive)
Cc1ccccc1Nc1scc(-c2ccc(Br)cc2)[n+]1-c1ccccc1C | 0.51% (inactive)
NS(=O)(=O)c1ccc2nc(NC(=O)C3=COCCO3)sc2c1 | -8.75% (inactive)
CCOc1ccc(NC(=O)c2ccc(CSc3nnnn3C)cc2)cc1 | 26.8% (active)
Cc1ccc(NC(=O)NC(=O)c2ccccc2)cc1F | -0.73% (inactive)
COc1ccc(C(CNC(=O)c2cc3c(s2)CCCC3)N2CCOCC2)cc1 (stereo not drawn) | 53.2% (active)
COc1ccc(-c2csc3ncnc(N4CCN(S(=O)(=O)c5cccc(F)c5)CC4)c23)cc1 | -1.02% (inactive)
Cc1ccc(-c2nnc(SCC(=O)N/N=C/c3cccs3)n2-c2ccc(C)cc2)cc1 | -6.78% (inactive)
CN(C)CCNc1ccc(-c2n[nH]c(=O)c3ccccc23)cc1[N+](=O)[O-] | -4.51% (inactive)
NS(=O)(=O)c1cc(C(=O)NCCOc2ccccc2)c(Cl)cc1Cl | -0.6% (inactive)
CSc1ncccc1C(=O)Nc1cccc(S(=O)(=O)N2CCOCC2)c1 | 2.41% (inactive)
CCOc1cc(-c2cc(-c3ccc(NC(C)=O)cc3)nc(N)c2C#N)ccc1O | -13.2% (inactive)
COCc1[nH][nH]c(=O)c1C=Nc1ccc(F)cc1F | -2.69% (inactive)
Cc1ccc(C(=O)/C=C/c2c(C)nn(-c3ccccc3)c2Cl)cc1 | -10.2% (inactive)
COc1ccc(Br)cc1C(=O)NC(=S)Nc1cc(-c2nc3ccccc3[nH]2)ccc1C | 25.9% (active)
CCOC(=O)c1sc(-c2cccc([N+](=O)[O-])c2)cc1N | 20.4% (active)
O=C(COc1ccc(/C=N/NC(=O)c2ccc(O)cc2)cc1)Nc1ccc([N+](=O)[O-])cc1 | 7.26% (inactive)
CC1CCCN(S(=O)(=O)c2ccc(N(C(=O)c3cnccn3)C(C(=O)NC3CCCCC3)c3cccs3)cc2)C1 (stereo not drawn) | 1.68% (inactive)
Cc1nc2ccccc2c(=O)n1NC(=O)c1ccc(Cl)c([N+](=O)[O-])c1 | 0.49% (inactive)
Cc1nn(Cc2ccccc2)c(C)c1CNC(=O)c1ccc(F)c(S(=O)(=O)N2CCOCC2)c1 | 0.42% (inactive)
O=C(COC(=O)c1ccncc1)Nc1ccc2c(c1)OCO2 | -0.26% (inactive)
COc1cc(C(=O)NCCOC(=O)c2cccc(N(C)C)c2)cc(OC)c1OC | 0.47% (inactive)
COc1cccc(/C=N/NC(=O)c2[nH]nc3c2CCc2ccccc2-3)c1O | 20.4% (active)

SMILES | Tm shift relative to glycine control
O=C1c2ccccc2C(O)N1Cc1ccccc1 (stereo not drawn) | 0.38% (inactive)
CC(=O)c1ccc(S(=O)(=O)NC2CC(=O)N(c3ccc4c(c3)OCCO4)C2)cc1 (stereo not drawn) | 15.5% (active)
O=C(CCNS(=O)(=O)c1ccccc1)NCCSc1ccc(Br)cc1 | -2.33% (inactive)
CCCN(CC1COc2ccccc2O1)C(=S)Nc1ccc(C)cc1 (stereo not drawn) | -4.99% (inactive)
CCOc1cc2[nH]c(=S)n(Cc3ccc(C(=O)N4CCN(C)CC4)cc3)c(=O)c2cc1OCC | -2.77% (inactive)
COCC(C)NC(=O)c1ccc(-n2nc(C(F)(F)F)cc2-c2cccs2)cc1 (stereo not drawn) | -0.17% (inactive)
Cc1cc(C(=O)OCC(=O)NCc2ccco2)c(C)n1-c1ccccc1 | -1.04% (inactive)
O=C(NCCCn1ccnc1)/C(=C\c1ccccc1F)NC(=O)c1ccccc1 | -0.09% (inactive)
CN(c1ccc(C(=O)N2CCc3ccccc3C2)cc1)S(C)(=O)=O | -0.88% (inactive)
CCOC(=O)CNC(=O)CSc1nnc(COc2ccc(Cl)cc2)n1CC | -0.34% (inactive)
CCC(=O)N1CCc2cc(Br)c(S(=O)(=O)NCCN3CCCCC3CC)cc21 (stereo not drawn) | 12.6% (active)
C[n+]1ccc(/C=C/c2c[nH]c3ccccc23)cc1 | -3.88% (inactive)
COc1ccc(C2=NN(c3ccccc3)C(c3cccs3)C2)cc1 (stereo not drawn) | 0.58% (inactive)
CCCCN1C(N)=NC[C@@H]1CC1CCCCC1 | -3.87% (inactive)
Cc1noc(C)c1S(=O)(=O)Nc1ccc(C(=O)N2CCN(c3ccc(F)cc3)CC2)cc1 | -0.58% (inactive)
Clc1cccc(N=C2NN=C(c3ccc4c(c3)OCCO4)CS2)c1 | 12.7% (active)
CCOC(=O)c1cc2cc(C)ccc2[nH]1 | 0.1% (inactive)
CCCc1c(C(=O)N/N=C(\C)CCc2ccc(OC)cc2)nnn1-c1nonc1N | 0.47% (inactive)
Cc1cccc(NC(=S)Nc2ccc(Cl)c(Cl)c2)c1 | 14.9% (active)
Cc1ccc(CSc2nc3[nH]ncc3c(=O)[nH]2)cc1 | -1.69% (inactive)
O=C(CN1C(=O)CCS(=O)(=O)c2ccccc21)NCc1ccc(F)cc1 | -2.05% (inactive)
